Source: PubChem
Hits are enriched below; roughly 13% of the tested compounds scored in any of these assays.
Lassa entry inh = qHTS for Inhibitors of binding or entry into cells for Lassa Virus; hit rate 1.2% among 300,000; Potency, µM (titrated, usually from 37.9 µM), hits mostly inhibitors; Lassa virus pseudotype entry inhibition, cell reporter; AID 540256, 2011; calls by dose curve; tested in HEK293 cells; also: nearly all actives have a fitted effect of over 50% in size
MARV entry inh = qHTS for inhibitors of binding or entry into cells for Marburg Virus. AID 540276, 2011. hit rate 1.8% among 300,000. Marburg virus pseudotyped entry inhibition, cell reporter. Potency, µM (highest dose often 37.8 µM), most hits filed as inhibitors; calls by dose curve; tested in HEK293 cells
HCV inhibitor = qHTS Assay for Inhibitors of Hepatitis C Virus (HCV); Huh7.5.1 HCVcc-Cre infection, luciferase reporter, 44 h; Potency, µM (top dose mostly 41.8 µM), most hits filed as inhibitors; hit rate 3.4% among 340,000
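Cells seeded at 1,000/well and cultured 4 h, then compounds added followed by HCVcc-Cre virus (~0.5 moi). After 44 h further culture, luciferase substrate was added, plates held 15 min at room temperature, and luminescence read for 15 sec.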
Shiga inhibitor = A qHTS for Small Molecule Inhibitors of Shiga Toxin; inhibition, % at 38.7 µM; hit rate 9.2% among 290,000; Vero cells, Shiga toxin protein synthesis inhibition reporter; in the data active = inhibition mostly above about 28%, no sharp cut-off; inactive = mostly below about 43%
CHX counter = Cycloheximide Counterscreen for Small Molecule Inhibitors of Shiga Toxin; cell reporter, cycloheximide protein synthesis inhibition counterscreen; max response, %; hit rate 12% among 300,000; in the data active = max response mostly above about 13%, no sharp cut-off; inactive = mostly below about 14%; also: read at 38.3 µM for the half of the compounds with a filed dose
FMDV inh = High Throughput Screening for Foot and Mouth Disease Virus Antivirals; hit rate 1.2% among 410,000; AID 1159524, 2015; Potency, µM (series often up to 57.9 µM), usual class: inhibitors; FMDV antiviral cell-based qHTS; calls by dose curve; tested in HEK293T cells; also: read-out not given here; nearly all actives have a fitted effect of over 45% in size
HeLa G2M arrest = Cell cycle validation with wells to cells screening paradigm; shares compounds with MARV entry inh; HeLa cell cycle G2/M arrest, Hoechst DNA content imaging; Potency, µM, actives largely listed as inhibitors; hit rate 60% among 25
WI-38 cytotox = High Content Assay for Compounds that inhibit the Assembly of the Perinucleolar Compartment: WI-38 Cytotoxicity | shares compounds with MARV entry inh | 120 tested, under 10 active | Potency, µM (top dose mostly 46.1 µM), actives largely listed as inhibitors | WI-38 normal lung fibroblasts, ATPLite luminescence ATP viability, 24 h
PNC assembly inh = High Content Assay for Compounds that inhibit the Assembly of the Perinucleolar Compartment: Confirmation of PNC Inhibition. shares compounds with MARV entry inh. PC3M PTB-GFP, PNC prevalence imaging, 16 h. Potency, µM (doses to about 46.1 µM), actives largely listed as inhibitors. hit rate 50% among 120. AID 2730, 2010
PC3M caspase = High Content Assay for Compounds that inhibit the Assembly of the Perinucleolar Compartment: PC3M Caspase 3/7 Activation; shares compounds with MARV entry inh; PC3M-GFP caspase 3/7 activation, luminescence, 24 h; activity change, positive = activation, % at 46.1 µM; 120 tested, under 10 active; AID 2731, 2010
Hits are given with their value; [ ] = another dose, or the depositor's remark. Unless noted, calls follow the shape of the dose curve; as a rule, active = well fitted curve in the direction sought with a large enough effect; inconclusive = small, poorly fitted or top-dose-only effect, or another doubt; inactive = no such curve, though single readings can be large; an effect the other way counts as inactive or inconclusive.

Cc1cccc(NC2=CC(=O)OC(C)C2)c1 (configuration not stated) was read as Lassa entry inh inactive, MARV entry inh inactive, HCV inhibitor inactive, Shiga inhibitor inactive, CHX counter inactive and FMDV inh inactive.
For CCCCCCCCCCCCCCCCCC(=O)NCC(COP(=O)([O-])OCC[N+](C)(C)C)OCC (configuration not stated) the results were Lassa entry inh inconclusive, MARV entry inh 20µM and HeLa G2M arrest inconclusive.
Screening CC(=O)N(C)C1=C(N2CCOCC2)C(=O)c2ccccc2C1=O returned Lassa entry inh 0.58µM, MARV entry inh 1.5µM, HCV inhibitor 0.56µM, Shiga inhibitor inactive, CHX counter inactive, FMDV inh 2.5µM, WI-38 cytotox inconclusive, PNC assembly inh inconclusive and PC3M caspase inconclusive.
Screening CCN(CC)C(=S)SSC(=S)N(CC)CC returned Lassa entry inh 2.9µM, MARV entry inh 3.5µM, Shiga inhibitor inactive, CHX counter inactive, FMDV inh inactive, WI-38 cytotox inconclusive, PNC assembly inh inconclusive and PC3M caspase inactive.
For COc1ccc(-c2nc(NC(=O)c3n[nH]c(=O)c4ccccc34)sc2C)cc1 the results were Lassa entry inh 1µM, MARV entry inh 0.79µM, HCV inhibitor inconclusive, Shiga inhibitor inactive, CHX counter inactive, FMDV inh inactive, WI-38 cytotox inactive, PNC assembly inh 4µM and PC3M caspase inactive.
COc1nccnc1NS(=O)(=O)c1ccc(NC(=S)NC(=O)c2ccc(F)cc2)cc1 was read as Lassa entry inh inactive, MARV entry inh inactive, HCV inhibitor inactive, Shiga inhibitor inactive, CHX counter inactive and FMDV inh inactive.
Screening CNS(=O)(=O)c1cccc(C(=O)Nc2cccc(Cl)c2)c1 returned Lassa entry inh inactive, MARV entry inh inactive, HCV inhibitor inactive, Shiga inhibitor inactive, CHX counter 35, FMDV inh inactive, WI-38 cytotox inactive, PNC assembly inh inconclusive and PC3M caspase inactive.
COc1ccccc1CNc1nc(NCCOc2ccccc2)c2sccc2n1 was read as FMDV inh inactive.
For O=C(O)CCc1ncc(C(F)(F)F)cc1Cl the results were Lassa entry inh inactive, MARV entry inh inactive, HCV inhibitor inactive, Shiga inhibitor inactive, CHX counter inactive and FMDV inh inactive.
Screening COc1ccc(/C=C/C(=O)OCC(=O)Nc2ccc(Cl)c(S(=O)(=O)N(C)C)c2)cc1OC returned Lassa entry inh inactive, MARV entry inh inactive, HCV inhibitor inactive, Shiga inhibitor inactive, CHX counter inactive, FMDV inh inconclusive, WI-38 cytotox inactive, PNC assembly inh inactive and PC3M caspase inactive.
COc1ccc(OC)c(CN(CCCN2CCOCC2)S(=O)(=O)c2ccc(NC(C)=O)cc2)c1 was read as Lassa entry inh inactive, MARV entry inh inactive, HCV inhibitor inactive, Shiga inhibitor inactive, CHX counter inactive and FMDV inh inactive.
For CCOC(=O)c1c(NC(=O)c2c(-c3ccccc3)noc2C)sc(C)c1-c1ccccc1 the results were Lassa entry inh inconclusive, MARV entry inh 0.13µM, HCV inhibitor 7.1µM, Shiga inhibitor inactive, CHX counter inactive, FMDV inh inconclusive, WI-38 cytotox inactive, PNC assembly inh 1.6µM and PC3M caspase inactive.
Screening Cc1ccc(CCNC(=O)c2ccc3nc(N4CCC(C)CC4)sc3c2)cc1 returned Lassa entry inh inconclusive, MARV entry inh inactive and FMDV inh inactive.
Screening CC(=O)Nc1ccc(-n2nnnc2SCC(=O)N2CCN(C(=O)c3ccco3)CC2)cc1 returned Lassa entry inh inactive, MARV entry inh inactive, HCV inhibitor inactive, Shiga inhibitor inactive, CHX counter inactive and FMDV inh inactive.
Screening CCCSc1cc(N2CCN(C)CC2)nc(-c2ccc(OC)cc2)n1 returned Lassa entry inh inconclusive, MARV entry inh inconclusive, HCV inhibitor 14µM, Shiga inhibitor inactive, CHX counter inactive, FMDV inh inactive, WI-38 cytotox inactive, PNC assembly inh inconclusive and PC3M caspase inactive.
`CN(C)C(=O)COC(=O)c1ccccc1Nc1ccc(SC(F)F)cc1` gave MARV entry inh inactive, HCV inhibitor inconclusive, Shiga inhibitor inactive, CHX counter 32, FMDV inh inactive, WI-38 cytotox inactive, PNC assembly inh 16µM and PC3M caspase inactive.
`CCN(CC)c1ccc(N=Cc2ccccc2[N+](=O)[O-])cc1` gave Lassa entry inh inconclusive, MARV entry inh inconclusive, HCV inhibitor inconclusive, Shiga inhibitor inactive, CHX counter inactive, FMDV inh inactive, WI-38 cytotox inactive, PNC assembly inh inactive and PC3M caspase inactive.
`COc1ccc(C2=C(C)C(N3CCC(C(=O)NCc4ccc(C)o4)CC3)=NS2(=O)=O)cc1` gave Lassa entry inh inactive and FMDV inh inactive.
`O=C(Nc1ccccn1)c1ccccc1` gave Lassa entry inh inactive, MARV entry inh inconclusive, HCV inhibitor inactive and FMDV inh inactive.
Cc1c(NC(=O)COC(=O)c2cc(-c3ccc(-c4ccccc4)cc3)nc3ccccc23)c(=O)n(-c2ccccc2)n1C was read as Lassa entry inh 0.89µM, MARV entry inh 0.58µM, HCV inhibitor inactive, Shiga inhibitor 84, CHX counter 57, FMDV inh inactive, WI-38 cytotox 7.9µM, PNC assembly inh 2µM and PC3M caspase inactive.
Screening COc1cc2c(c(OC)c1OC)-c1ccc(OC)c(=O)cc1[C@@H](NC(C)=O)CC2 returned Lassa entry inh inconclusive, MARV entry inh inconclusive, HCV inhibitor inactive, Shiga inhibitor inactive, CHX counter inactive, FMDV inh inactive and HeLa G2M arrest 0.02.
O=C1CC(c2ccc(F)cc2)c2c(n3c(nc4ccccc43)[nH]c2=O)N1 (configuration not stated) was read as Lassa entry inh inactive, MARV entry inh inconclusive and FMDV inh inactive.
For O=C(NNC(=O)c1ccccc1Br)c1ccc(Cl)cc1 the results were Lassa entry inh inactive, MARV entry inh inactive, HCV inhibitor inactive, Shiga inhibitor inactive and CHX counter inactive.
For N#Cc1ccccc1NC(=O)COC(=O)c1c[nH]c2ccccc12 the results were Lassa entry inh inactive, MARV entry inh inactive, HCV inhibitor inactive and FMDV inh inactive.
`O=C1C(=Cc2cccs2)C(=O)c2ccccc21` gave Lassa entry inh inactive, MARV entry inh inactive, HCV inhibitor inactive, Shiga inhibitor inactive, CHX counter 46, FMDV inh inactive, WI-38 cytotox inactive, PNC assembly inh inactive and PC3M caspase inactive.
